Data: PubChem BioAssay AID687026 (Broad Institute, 2013)
Measured potencies and affinities stand elsewhere. Active and inactive are the calls of the source. No rule for the calls is given here.

assay: viability loss in CEM21 cells – cell-based, plate reader, dry powder, cytotoxicity control, dose response (AID 687026); settings: series mostly up to 35 µM

| Structure (SMILES) | outcome |
| --- | --- |
| CCOc1ccc(S(=O)(=O)NCc2ccccn2)cc1 | inactive |
| Cc1noc(C)c1S(=O)(=O)Nc1cccc2c1O[C@@H](CN(C)Cc1ccc(C(F)(F)F)cc1)[C@@H](C)CN([C@@H](C)CO)C2=O | inactive |
| Cc1noc(C)c1S(=O)(=O)Nc1cccc2c1O[C@@H](CN(C)Cc1ccc(C(F)(F)F)cc1)[C@H](C)CN([C@H](C)CO)C2=O | inactive |
| CC(=O)Nc1ccc(NC(=O)CN(c2ccc(C34CC5CC(CC(C5)C3)C4)cc2)S(C)(=O)=O)cc1 | inactive |
| CCOc1ccc(C)cc1S(=O)(=O)NCc1ccncc1 | inactive |
| Cc1noc(C)c1S(=O)(=O)Nc1cccc2c1O[C@H](CN(C)Cc1ccc(C(F)(F)F)cc1)[C@@H](C)CN([C@@H](C)CO)C2=O | inactive |
| C[C@H]1CCCCO[C@@H](CN(C)Cc2ccncc2)[C@@H](C)CN([C@@H](C)CO)C(=O)c2cc(NC(=O)Nc3ccccc3)ccc2O1 | inactive |
| Cc1noc(C)c1S(=O)(=O)Nc1cccc2c1O[C@@H](CN(C)Cc1ccc(C(F)(F)F)cc1)[C@H](C)CN([C@@H](C)CO)C2=O | inactive |
| Cc1ccc(S(=O)(=O)N(C)C[C@@H]2Oc3ccc(NS(=O)(=O)c4c(C)noc4C)cc3CC(=O)N([C@H](C)CO)C[C@@H]2C)cc1 | inactive |
| CCOc1ccc(S(=O)(=O)NCc2ccccc2)cc1 | inactive |
| CO[C@@H]1CN(C)C(=O)c2ccc(NC(=O)Nc3cccc(F)c3)cc2OC[C@@H](C)N(C(=O)Nc2cccc(F)c2)C[C@H]1C | inactive |
| CCCC#Cc1ccc2c(c1)O[C@@H](CN(C)S(=O)(=O)c1cccc(F)c1)[C@@H](C)CN([C@H](C)CO)S2(=O)=O | inactive |
| Cc1noc(C)c1S(=O)(=O)Nc1cccc2c1O[C@H](CN(C)Cc1ccc(C(F)(F)F)cc1)[C@H](C)CN([C@H](C)CO)C2=O | inactive |
| CCOc1ccc(OCC)c(S(=O)(=O)NCc2ccncc2)c1 | inactive |
| COc1ccc(S(=O)(=O)NCc2ccncc2)cc1OC | inactive |
| CCCn1nc(C(=O)Nc2ccc3nc(N4CCOCC4)sc3c2)ccc1=O | inactive |
| Cc1noc(C)c1S(=O)(=O)Nc1cccc2c1O[C@H](CN(C)Cc1ccc(C(F)(F)F)cc1)[C@@H](C)CN([C@H](C)CO)C2=O | inactive |
| O=S(=O)(NCc1ccncc1)c1ccc2c(c1)OCCO2 | inactive |
| COc1ccccc1CCNCc1ccc(OC)c(OCc2ccccc2)c1 | inactive |
| Cn1c(C(=O)N2CCN(c3nc4ccccc4s3)CC2)cc2sccc21 | inactive |
| CC1(C)CC(NC(=O)C(=O)Nc2ccc(Cl)cc2)CC(C)(C)N1 | inactive |
| Cc1noc(C)c1S(=O)(=O)N(C)C[C@@H]1Oc2ccc(NC(=O)Nc3ccccc3)cc2CC(=O)N([C@@H](C)CO)C[C@@H]1C | inactive |
